# An excerpt weighted towards active compounds, which were near 10% of everything screened.
# HP1b binding inh = blocks HP1-beta chromodomain binding to methylated histone tails | P83916 | AlphaScreen HP1-beta / biotin-H3K9me3 peptide binding | Potency, µM (series often up to 114 µM), for inactives: at the highest dose activity change, negative = inhibition, hits mostly inhibitors | 0.56% of 390,000 active | AID 540317; further: nearly all actives have a fitted effect of over 70% in size
#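 HP1-beta protein (50 nM final) preincubated 30 min at room temperature with biotinylated H3(1-18)K9me3 peptide (50 nM) in PBS pH 7.4, 0.01% Tween-20, then compound added for 30 min. AlphaScreen streptavidin donor/nickel chelate acceptor beads (10 ug/mL final), 30 min dark, luminescence read.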
# G9a inh = blocks human histone lysine methyltransferase G9a; Q96KQ7; G9a H3K9 monomethylation, AlphaScreen, 2 h; Potency, µM (series often up to 102 µM), inactives show at the top dose activity, negative = inhibition, usual class: inhibitors; 8.8% of 350,000 active; AID 504332; further: on the % scale 0 is the no-effect control and ±100 the full control effect; nearly all actives have a fitted effect of over 75% in size
#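 Enzyme 20 nM + cpd, 15 min RT; add b-H3K9 pep 500 nM / SAM 20 uM; 2 h RT; anti-H3K9me1 Ab 0.5 ug/mL + SA donor / anti-rabbit acceptor beads 20 ug/mL each, 10 min; AlphaScreen read.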
# GLS inhibitor = blocks human kidney-isoform glutaminase activity | AID 624170 | Potency, µM (titrated, usually from 45.5 µM), without a hit: at the top dose activity change, negative = inhibition, actives largely listed as inhibitors | 0.21% of 410,000 active | GLS enzymatic activity, qHTS titration; further: on the % scale 0 is the no-effect control and ±100 the full control effect
# Target sequence (O94925 whole entry, looked up, canonical isoform): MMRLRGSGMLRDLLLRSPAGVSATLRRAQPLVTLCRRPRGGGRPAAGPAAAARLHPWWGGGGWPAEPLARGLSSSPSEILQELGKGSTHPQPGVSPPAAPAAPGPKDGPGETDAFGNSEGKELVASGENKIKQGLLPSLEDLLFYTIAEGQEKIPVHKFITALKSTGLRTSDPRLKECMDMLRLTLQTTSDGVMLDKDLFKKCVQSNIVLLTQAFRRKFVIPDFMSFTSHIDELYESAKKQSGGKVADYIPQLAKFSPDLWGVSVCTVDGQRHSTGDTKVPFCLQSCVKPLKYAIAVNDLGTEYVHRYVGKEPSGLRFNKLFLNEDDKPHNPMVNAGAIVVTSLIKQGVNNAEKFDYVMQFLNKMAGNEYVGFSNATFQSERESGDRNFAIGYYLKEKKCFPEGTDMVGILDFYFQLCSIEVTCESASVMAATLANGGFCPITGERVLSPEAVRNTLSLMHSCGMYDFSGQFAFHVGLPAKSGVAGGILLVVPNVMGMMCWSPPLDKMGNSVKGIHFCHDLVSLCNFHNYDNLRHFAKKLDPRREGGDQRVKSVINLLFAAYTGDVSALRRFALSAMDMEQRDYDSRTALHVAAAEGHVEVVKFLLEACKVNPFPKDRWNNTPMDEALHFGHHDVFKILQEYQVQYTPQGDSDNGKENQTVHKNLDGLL
#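 Compounds were pin-transferred onto hKGA, after which L-glutamine (1 mM solution) and a detection mix of glutamate oxidase, HRP and Amplex Red were added. Initial and 30 min RT fluorescence reads were collected.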
# BAZ2B block = inhibitors of human BAZ2B bromodomain; Potency, µM (titrated, usually from 114 µM), inactives show at the highest dose activity change, negative = inhibition, most hits filed as inhibitors; 4.4% of 360,000 active; AlphaScreen BAZ2B-H3K14Ac peptide displacement; Q9UIF8; further: on the % scale 0 is the no-effect control and ±100 the full control effect; nearly all actives have a fitted effect of over 60% in size
#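 In this displacement format the biotinylated H3(5-23) peptide acetylated at Lys14 serves as ligand at 50 nM, with BAZ2B at 50 nM in PBS pH 7.4 containing 0.01% Tween-20. Donor and acceptor beads are 10 ug/mL final.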
# JMJD2A Tudor = blocks the human JMJD2A Tudor domain; O75164; AlphaScreen JMJD2A-Tudor / H3K4me3 peptide binding; Potency, µM (titrated, usually from 114 µM), for inactives: at the highest dose activity change, negative = inhibition, most hits filed as inhibitors; 4.4% of 390,000 active; AID 504339; further: on the % scale 0 is the no-effect control and ±100 the full control effect; nearly all actives have a fitted effect of over 50% in size
# Starred values were filed as active, the others as inactive; ? = inconclusive; / = not tested or not shown; [ ] = dose if it differs, or a comment. The call rests on the fitted dose curve; in most records, active means well fitted curve in the direction sought with a large enough effect; inconclusive means small, poorly fitted or top-dose-only effect, or another doubt; inactive means no such curve, though single readings can be large; an effect the other way counts as inactive or inconclusive. Potency means the concentration at half of the fitted maximal effect.
SMILES,HP1b binding inh,G9a inh,GLS inhibitor,BAZ2B block,JMJD2A Tudor
COc1ccc(N2CCN(CC(=O)Nc3nc4c(s3)CC(C)CC4)CC2)cc1 (centres undefined),?,10µM*,34%,/,50µM*
O=C(COC(=O)CCC(=O)c1ccc(Cl)cc1)NCc1ccco1,-14%,50µM*,-5%,/,?
COCCn1c(NCc2ccco2)nc2c1c(=O)[nH]c(=O)n2C,20%,/,4%,14%,-9%
COc1ccc2c(c1)sc1nc(=O)ccn12,25%,4%[0.501 µM],1%,-6%,-16%
COc1cccc(-n2c(Cn3nc(C(F)F)cc3C(F)F)n[nH]c2=S)c1,4%,8.9µM*,3%,4%,45µM*
C#CCOCCOCCOCCNc1nc(N2CCN(C(=O)[C@H]([C@@H](C)CC)n3cc([C@@H](N)Cc4ccc(O)cc4)nn3)CC2)nc(N2CCN(C(=O)[C@H](CCCCN)n3cc([C@@H](N)C(C)CC)nn3)CC2)n1 (some centres undefined),-2%,?,28%,79µM*,50µM*
Cc1cccc2nc(CSCc3ccco3)cn12,4%,45µM*,-12%,?,-34%
O=C(CC1C(=O)NCCN1Cc1ccccc1)NCCN1CCCCC1=O (centres undefined),13%[57 µM],/,0%,2%,-11%
C=CCc1cccc2cc(C(=O)Nc3ccc(CC(=O)O)cc3)c(=O)oc12,-23%,50µM*,-26%,32µM*,-12%[11.4 µM]
CC(C)CN(C(=O)COc1ccc(-c2nnco2)cc1)C1CCS(=O)(=O)C1 (centres undefined),30%,24%,0%,-4%,2%
Cc1noc(C)c1C(=O)N1CCC1(C)C(=O)NS(=O)(=O)c1ccc(F)cc1F (centres undefined),/,/,4%,/,/
COC(=O)C(Cc1ccccc1)NC(=O)c1cc(=O)[nH]c2ccccc12 (centres undefined),12%,2%,2%,-26%,-13%
COc1ccc(NC(=S)NNC(=O)c2nnn(-c3ccccc3)c2C)cc1,11%,11µM*,-6%,-32%,-25%
O=C(CSc1nc(-c2ccccc2)nc2cc(=O)[nH]n12)Nc1ccccc1,20%,34%[59 µM],2%,-1%,56µM*
Cc1ccc(C(=O)N/C(=C\c2ccccc2)C(=O)NCc2ccncc2)cc1,10%,-7%[0.0925 µM],-17%,50µM*,-4%
CCOc1ncccc1C(=O)OCC(=O)c1cc(C)n(Cc2ccco2)c1C,-3%,?,1%,50µM*,?
CN1CCN(C(c2cccnc2)c2ccc3cccnc3c2O)CC1 (centres undefined),?,?,-8%,10µM*,?
OC(CNCc1ccccn1)c1ccccc1 (centres undefined),60%,?,0%,22µM*,-7%[57.1 µM]
Cc1ccc(NC(=O)CCSc2nc(C)cc(C)n2)cc1,24%,-1%[12.7 µM],3%,8%,12%
Cc1c(Cl)cccc1-n1c(-c2cccnc2)n[nH]c1=S,43%,16%[12.7 µM],-2%,-2%,35µM*
COc1ccc(CCNc2nc(-c3sc(C)nc3C)cs2)cc1OC,?,10µM*,13%,32µM*,3.2µM*
Cc1ccc(-n2c(=O)c3sccc3n(CC(=O)NCc3ccco3)c2=O)cc1,20%,79µM*,0%,14%,-12%
CN(C)CCCN1c2ccc3ccccc3c2Sc2cccc(Cl)c21,?,/,27%,/,50µM*
O=C(O)c1ccc(NS(=O)(=O)c2ccc3c(c2)C2C=CCC2C(c2ccccc2F)N3)cc1 (centres undefined),5%,10µM*,-20%,50µM*,?
CC(C)c1ccc(-c2noc(SCC(=O)N3CCCCC3)n2)cc1,87%,26%[59 µM],-3%,56%,52%
SMILES,HP1b binding inh,G9a inh,GLS inhibitor,BAZ2B block,JMJD2A Tudor
CCCCN(C(=O)c1ccc([N+](=O)[O-])o1)c1c(N)n(CC(C)C)c(=O)[nH]c1=O,5%,28µM*,1%,1%,-5%
COCCOC(=O)C(C#N)c1nc2ccccc2nc1N1CCN(Cc2ccccc2)CC1 (centres undefined),?,?,7%,?,?
Cc1ccc(S(=O)(=O)c2nc(-c3ccccc3)oc2NCCCN2CCOCC2)cc1,37%,?,5%,-32%,?
O=C(Nc1ccc(Cl)cc1)C1C2CCC3C(CCC21)C3(Cl)Cl (centres undefined),7%,20%[0.501 µM],2%,-6%,-6%
O=S(=O)(Nc1ccc(-c2ccc(N3CCCC3)nn2)cc1)c1cc(F)ccc1F,19%[57 µM],-6%[59 µM],1%,-6%,-15%
COC(=O)[C@@H]1[C@H]2C[C@H]3c4[nH]c5ccccc5c4CCN3C[C@H]2CC[C@@H]1O,/,25%[59 µM],/,/,/
CCOC(=O)N1CCN(C(=O)c2ccc3c(SCC(=O)O)c4c(nc3c2)CCCC4)CC1,36%,40µM*,6%,-3%,-17%
COc1cc(N=Nc2ccc(C)cc2S(N)(=O)=O)c(C)cc1N,20µM*,/,?,/,6.3µM*
Fc1ccc(COc2cccc3cccnc23)cc1,35%,26%,4%,1%,-8%
Cc1ccc2sc(N3CCN(C(=O)C4COc5ccccc5O4)CC3)nc2c1C (centres undefined),28%,2%[59 µM],6%,6%,-13%
COc1cccc(C2C(C#N)=C(N)Oc3c2oc(CO)cc3=O)c1OC (centres undefined),-6%,?,17%,-1%,18µM*
O=C(Nc1ccc(N2CCN(C(=O)c3ccccc3)CC2)cc1)c1ccc(Br)o1,-2%,32µM*,18%,?,-28%
CC(=O)O[C@]1(C(C)=O)CC[C@@H]2[C@@H]3C=C(Cl)C4=CC(=O)[C@H]5C[C@@H]5[C@]4(C)[C@H]3CC[C@]21C,/,9%[21.5 µM],/,/,/
O=Cc1c(NCCN2CCCC2)c2ccccc2[nH]c1=O,31%,10µM*,-10%,6%,?
Cc1ccccc1CN1C(=O)CS/C1=N/N=C/c1ccco1,0%,40µM*,5%,?,-22%
CSc1cccc(NC(=O)N2CCN(c3cc(-c4noc(C)n4)ccc3C)CC2)c1,6%[57 µM],3%[59 µM],2%,3%,-16%
O=S(=O)(NCc1ccccc1)c1ccc2[nH]c3c(c2c1)CCCCC3,1%,14µM*,-11%,-20%[57.1 µM],?
CC(C)Cn1c(=O)c2sccc2n2c(CCCC(=O)NCCc3ccc(Cl)cc3)nnc12,26%,-30%[59 µM],-10%,?,-8%
Cc1ccc(NC2CCCN(C(=O)c3cccnc3)C2)cc1C (centres undefined),20%,-1%,9%,-17%,3%
CCn1c(=O)c2sccc2n2c(CCCC(=O)N3CCN(c4ccc(F)cc4)CC3)nnc12,24%,-5%[59 µM],3%,-15%,-11%
CC(C)c1ccc(OC(=O)c2cccc(S(=O)(=O)N3CCN(C)CC3)c2)cc1,-10%,20µM*,0%,?,?
CCCC(=O)NC(c1ccc(Cl)cc1)c1ccc2cccnc2c1O (centres undefined),52%,32%,-15%,-7%,-13%
Cc1ccc(S(=O)(=O)Nc2ccc3c(c2)c(C(=O)OC(C)C)c(C)n3S(=O)(=O)c2ccc(C)cc2)cc1,34%,-33%[59 µM],1%,-18%,-21%
Cc1c(Cl)cnn1CC(=O)NC1C(=O)N2C(C(=O)O)=C(CSc3nnnn3C)CSC12 (centres undefined),37%,?,-24%,56µM*,-16%
COc1ccc(Cl)c2sc(N3CCN(C(C)=O)CC3)nc12,65%,11%,-6%,1%,-4%
O=c1ccn(CCOc2ccc(Cl)cc2)c(=O)[nH]1,9%,-14%[2.33 µM],10%,-7%,9%
